Results on 96 compounds are retold here after PubChem BioAssay AID624263 (National Center for Advancing Translational Sciences (NCATS), 2012).

The campaign covered roughly 410,000 compounds. About 820 (0.2%) were called active. Entries that show only a call come without a potency. Inconclusive results (about 2%) are left out. Calls come from the whole dose curve; as a rule, active = well fitted activation curve with a large enough effect; inconclusive = small, poorly fitted or top-dose-only effect; inactive = flat fitted curve, though single readings scatter; cell line not stated here. For the sample, actives were picked, then their nearest neighbours and some compounds at random.
Potency is the fitted concentration of half-maximal effect.

The test is described as follows: A Quantitative High throughput Screen to Identify Chemical Modulators of PINK1 Expression. Note: nearly all actives have a fitted effect of over 65% in size. The conditions noted are these: PINK1 immunofluorescence, high-content cytometry, 24 h; series mostly up to 76.6 µM. Put shortly:
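PINK1 protein level read as immunofluorescence by microplate cytometer in a fixed, stained stable cell line after 24 h exposure to five compound concentrations, with CCCP as control.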
With `N#Cc1ccc(C(=O)Nc2nc(-c3cccs3)c(C(=O)C(F)(F)F)s2)cc1`, the Potency was 6.31 µM (active).

Turning to `CC(C)N1C[C@@H](NCc2ccccc2O)C[C@H]1C(=O)N1CCN(c2cccc(C(F)(F)F)c2)CC1`, the Potency entry was “inactive”.

For `C=COC(=O)N1CCN(/[N+]([O-])=N/Oc2ccc([N+](=O)[O-])cc2[N+](=O)[O-])CC1`, the Potency entry is “inactive”.

In the case of `CCc1noc(C)c1C(=O)NCCN1Cc2cc(OC)ccc2OC(CC)C1` (stereo unspecified), the Potency entry was “inactive”.

With `COC(=O)c1sc(NC(=O)c2csc3c2CCCC3)nc1C`, the Potency is 10 µM (active).

On to `CCOC(=O)N1CCN(Cc2ccc3c(c2)CN(C(=O)c2cccc(-n4cccn4)c2)CCO3)CC1`, for which the Potency result was “inactive”.

As to `CCC(=O)Nc1cccc(NC(=O)CSc2nnc(-c3ccc(NS(C)(=O)=O)cc3)n2C)c1`, the Potency entry was “inactive”.

Turning to `CN(C)C(=O)[C@@H]1C[C@@H](Sc2nc3ccccc3[nH]2)CN1Cc1ccc(Cl)cc1`, the Potency entry was “inactive”.

`CCCCn1c(SCC(=O)N2CCOCC2)nc2c1c(=O)n(C)c(=O)n2C`: the Potency entry was “inactive”.

As to `O=C(c1cc(C(F)(F)F)cc(C(F)(F)F)c1)N1CCC[C@@]2(CCN(c3ccccn3)C2)C1`, the Potency result was “inactive”.

As for `O=C(NCc1cc(C(F)(F)F)cc(C(F)(F)F)c1)C1CC(c2cccc(F)c2)=NO1` (stereo unspecified), the Potency result was “inactive”.

Regarding `Cc1cc(C)cc(CN2CCc3nnc(C(NS(C)(=O)=O)C(C)C)n3CC2)c1` (stereo unspecified), the Potency result was “inactive”.

As for `CNCCCOc1cc2nc(N3CCCN(C)CC3)nc(NC3CCN(C)CC3)c2cc1OC`, the Potency entry was “inactive”.

Regarding `S=c1[nH]c(=S)c2n[nH]nc2[nH]1`, the Potency result was “inactive”.

Regarding `COc1ccc(OC)c2sc(N3CCN(C(=O)C4COc5ccccc5O4)CC3)nc12` (stereo unspecified), the Potency entry is “inactive”.

For the compound `COc1cc(=O)n2c(c1C(=O)N(C)Cc1nccs1)CCN(Cc1ccc(Cl)cc1)CC2`, the Potency entry was “inactive”.

Turning to `Cn1c(SCC(=O)Nc2cccc(O)c2)nnc1-c1ccc(S(=O)(=O)N2CCOCC2)cc1`, the Potency was 14.1 µM (active).

As to `COc1ccc(CN(C)CCn2cc(C(=O)N3CCSCC3)nn2)cc1C`, the Potency result was “inactive”.

Turning to `CN(Cc1cccc2ncccc12)C(=O)c1cnn(-c2nccc(-c3ccccc3F)n2)c1C1CC1`, the Potency entry was “inactive”.

Turning to `CCC1(C2CCN(Cc3cccnc3)CC2)NC(=O)N(CC2COc3ccccc3O2)C1=O` (stereo unspecified), the Potency entry was “inactive”.

As to `O=C(CCN1Cc2ccccc2OC(c2ccccc2)C1)N[C@@H]1CS(=O)(=O)C[C@H]1O` (stereo partly specified), the Potency result is “inactive”.

On to `CCOC(=O)c1c(NC(=O)/C=C/c2ccc(OC)cc2)sc2c1CCC(C)C2` (stereo unspecified), for which the Potency result is “inactive”.

Turning to `CC(C)(C(=O)NO)c1ccccc1`, the Potency entry is “inactive”.

With `O=C(CCCn1c(SCC(=O)c2ccc(F)cc2)nc2ccccc2c1=O)NCc1ccco1`, the Potency was 15.8 µM (active).

As to `O=C(Nc1nnc(S(=O)(=O)N2CCOCC2)s1)c1cccc(Br)c1`, the Potency entry was “inactive”.

Take `CC(=O)Nc1cc(C(=O)N2CCc3c(Cl)cccc3C2)cc2ncn(CCc3ccccn3)c12`: the Potency result is “inactive”.

`COc1ccc(-n2c(CNC(=O)c3cc(C(F)(F)F)ccc3Cl)nnc2SC)cc1`: the Potency entry was “inactive”.

For the compound `CCN1CC=C2C(C#N)=C(N)C(C#N)(C#N)[C@H](c3ccoc3)[C@H]2C1`, the Potency was 39.8 µM (active).

With `COc1cccc(CN2CCC3(CC2)c2ccccc2[C@@H](NC(=O)c2ccccc2OC)[C@@H]3O)c1`, the Potency result is “inactive”.

Take `FC(F)(F)c1cccc(-c2cn[nH]c2C2CCCN(Cc3cccn3-c3ccccn3)C2)c1` (stereo unspecified): the Potency result is “inactive”.

`O=C(CCc1ccccc1)Nc1ccc(NC(=O)C2CC2)nc1`: the Potency result is “inactive”.

Take `Oc1c(Br)cccc1/C=N/Nc1c(F)c(F)c(F)c(F)c1F`: the Potency was 39.8 µM (active).

As for `COc1ccc2oc(=O)c(-c3cn4c(n3)sc3cc(OC)ccc34)cc2c1`, the Potency entry was “inactive”.

For `COc1ccccc1C1CN(CCNC(=O)C2=CCCC2)Cc2ccccc2O1` (stereo unspecified), the Potency entry was “inactive”.

As for `CCOc1ccc(S(=O)(=O)N2CCN(C(=S)NCC3CCCO3)CC2)cc1` (stereo unspecified), the Potency entry was “inactive”.

On to `COc1ccc(S(=O)(=O)N2CCC(C(=O)NCc3ccco3)CC2)cc1C`, for which the Potency result is “inactive”.

Take `COC(=O)c1c(OCc2ccc(F)cc2)cc(=O)n2c1CCN(Cc1ccc3cccnc3c1)CC2`: the Potency result was “inactive”.

On to `N#C/C(=C/c1ccc(N2CCCCC2)o1)C(=O)NCCc1c[nH]c2ccccc12`, for which the Potency is 11.2 µM (active).

In the case of `Cc1ccc(C)c(NC(=S)NCC(c2cccnc2)N2CCOCC2)c1` (stereo unspecified), the Potency entry was “inactive”.

As for `Oc1c(Cl)cc(Cl)c(Cl)c1Cc1c(O)c(Cl)cc(Cl)c1Cl`, the Potency is 2.82 µM (active).

As for `Cc1ccc(C(=O)Nc2cccc(-c3nc(CNC(=O)c4ccccc4-n4cccn4)c(C)o3)c2)s1`, the Potency entry was “inactive”.

Consider `C[C@@H]1CN(Cc2ccc3c(c2)CN(Cc2ccc(Oc4ncccn4)cc2)CCO3)C[C@H](C)O1`, for which the Potency result is “inactive”.

Take `COc1ccc(CN2CCC3(CCC(CNC(=O)c4ccco4)O3)CC2)cc1OC` (stereo unspecified): the Potency result was “inactive”.

As for `CC(C)c1cc(C(=O)N2CCOc3ccc(CN4CCC(Oc5cccnc5)CC4)cc3C2)n[nH]1`, the Potency result is “inactive”.

Consider `CCCOc1ccc(F)cc1-c1cc(C(=O)Nc2ccc(F)c(Cl)c2)[nH]n1`, for which the Potency was 39.8 µM (active).

As to `CCS(=O)(=O)Nc1cc(C(=O)N2C[C@@H](C)O[C@@H](C)C2)c2c(c1)nc(-c1ccccc1)n2C`, the Potency entry is “inactive”.

As for `COc1ccc(Cl)cc1-c1cc(C(=O)Nc2cc(OC)c(OC)c(OC)c2)[nH]n1`, the Potency result is “inactive”.

Turning to `CC(C)Oc1cc(F)ccc1-c1cc(C(=O)Nc2ccc(F)cc2)[nH]n1`, the Potency entry was “inactive”.

Turning to `CC(=O)Nc1ccccc1-c1nc(CNC(=O)c2ccc(Cl)cc2)c(C)o1`, the Potency result is “inactive”.

In the case of `COc1cc2nc(N3CCCN(C)CC3)nc(NC3CC3)c2cc1OC`, the Potency entry is “inactive”.

Turning to `CN1CCN(/[N+]([O-])=N/Oc2ccc([N+](=O)[O-])cc2[N+](=O)[O-])CC1`, the Potency result is “inactive”.

In the case of `O=[N+]([O-])c1ccc(O)c(/C=N/Nc2ccccc2[N+](=O)[O-])c1`, the Potency is 20 µM (active).

As to `CCCCOc1ccc(C(=O)NO)cc1`, the Potency entry was “inactive”.

For `COc1ccccc1CNC(=O)C1CCN(S(=O)(=O)c2ccc3c(c2)OCCO3)CC1`, the Potency result was “inactive”.

`O=c1c(-c2ccc(F)cc2)nc2cnc(N3CCOCC3)nc2n1-c1ccccc1`: the Potency entry is “inactive”.

In the case of `COc1ccc(C(=O)N2CCC3(CC2)CCN(c2ccccn2)CC3)cc1`, the Potency entry was “inactive”.

For the compound `CCOC(=O)c1ccc(NC(=O)c2csc3c2CCCCC3)cc1`, the Potency result was “inactive”.

In the case of `C=C[C@](C)(O)CCC1C(=C)CCC2[C@@](C)(CO)CCC[C@@]12C` (stereo partly specified), the Potency entry was “inactive”.

On to `CN1CCN(c2ncc3nc(-c4ccc(Cl)cc4)c(=O)n(-c4ccccc4)c3n2)CC1`, for which the Potency entry was “inactive”.

For `O=C(CCc1ccccc1)Nc1ccc(NC(=O)C2CCCCC2)nc1`, the Potency result was “inactive”.

For `O=C(Nc1ncc([N+](=O)[O-])s1)C1COc2ccccc2O1` (stereo unspecified), the Potency was 44.7 µM (active).

Turning to `COc1ccc2c(c1)CCc1cnc(-n3ncc(C(=O)NCCN4CCOCC4)c3C)nc1-2`, the Potency result is “inactive”.

In the case of `Nc1ccc(/C=C/c2ccnc3ccccc23)c([N+](=O)[O-])c1`, the Potency entry was “inactive”.

As to `CCC1CN(CCNC(=O)c2cccc(C)n2)Cc2cc(OC)ccc2O1` (stereo unspecified), the Potency entry was “inactive”.

Consider `O=C1COc2ccc(-c3csc(-c4ccc(Cl)cc4)n3)cc2N1`, for which the Potency result is “inactive”.

`COc1ccccc1-c1ccnc(-n2ncc(C(=O)NCCCN3CCOCC3)c2C)n1`: the Potency entry is “inactive”.

With `COc1cc2nc(Cl)nc(NC3CC3)c2cc1OC`, the Potency entry is “inactive”.

Regarding `CS(=O)(=O)c1ccccc1C(=O)Nc1ccc2sccc2c1`, the Potency entry is “inactive”.

In the case of `COc1ccccc1CNC(=O)C1CCN(C(=O)[C@@H]2Cc3ccccc3CN2)CC1`, the Potency entry is “inactive”.

`C=CCn1c(C)cc(C2=NNC(=NCC)SC2)c1C`: the Potency entry is “inactive”.

For `CO[C@H]1[C@H](NC(=O)C(C)C)c2ccccc2C12CCN(Cc1cnc(N(C)C)s1)CC2`, the Potency entry is “inactive”.

Take `O=C(NCCCNc1ccc([N+](=O)[O-])cc1Cl)c1ccccc1F`: the Potency result was “inactive”.

For `OC(CBr)C[n+]1cccc2cc(Br)ccc21` (stereo unspecified), the Potency result was “inactive”.

With `COc1ccccc1C(=O)N[C@@H]1c2ccccc2C2(CCN(C(=O)c3csnn3)CC2)[C@H]1OC`, the Potency entry is “inactive”.

Consider `CCOc1ccc(CCNC(=O)c2csc3c2CCCCC3)cc1`, for which the Potency result is “inactive”.

Take `COc1cc2nc(N3CCCN(C)CC3)nc(NC(C)C)c2cc1OC`: the Potency result is “inactive”.

As for `CN(C)c1ccc(/C=C/c2sc3ccccc3[n+]2C)cc1`, the Potency is 44.7 µM (active).

As for `CSc1nsc(NC(=O)Nc2ccccc2)n1`, the Potency was 22.4 µM (active).

As to `COCCn1c(=O)c(-c2ccc(OC)cc2)nc2cnc(Oc3cccc(Cl)c3)nc21`, the Potency result is “inactive”.

Regarding `COc1ccccc1CNc1ncncc1-c1cccnc1`, the Potency entry was “inactive”.

`Cc1c(S(=O)(=O)O)oc2c1C(=O)C(=O)c1c-2ccc2c1CCCC2(C)C`: the Potency entry is “inactive”.

For `CCc1nc2cc(C(=O)NCC3CCS(=O)(=O)C3)cc(NC(=O)c3ccccc3OC)c2n1C` (stereo unspecified), the Potency entry was “inactive”.

Take `COc1cc(=O)n2c(c1C(=O)NCc1ccco1)CCN(Cc1ccccc1)CC2`: the Potency entry is “inactive”.

For the compound `COc1ccc(CCNC(=O)CCCCn2c(=O)c3ccccc3n(Cc3ccccc3)c2=O)cc1OC`, the Potency entry was “inactive”.

With `O=c1c(CN2CCOc3ccc(CN4CCC(Oc5cccnc5)CC4)cc3C2)coc2ccccc12`, the Potency result is “inactive”.

As to `Cc1ccc(C)c(NC(=O)C2CC(=O)N(C(C)C)C2)c1` (stereo unspecified), the Potency result is “inactive”.

Take `c1ccc(CN2CCN(Cc3ccc4c(c3)CN(Cc3c[nH]c5ccccc35)CCO4)CC2)nc1`: the Potency entry was “inactive”.

As for `COc1ccc(CN2CCOc3c(cc(-c4ncc(C(F)(F)F)cc4Cl)cc3OCC3CCCO3)C2)c(O)c1` (stereo unspecified), the Potency entry was “inactive”.

As for `COc1ccc(F)c(CN2CCC3(CCC(CNC(=O)c4ccn(C)n4)O3)CC2)c1` (stereo unspecified), the Potency entry was “inactive”.

Consider `COc1cccc(C(=O)Nc2ccc3oc(-c4ccc5ccccc5c4)nc3c2)c1`, for which the Potency entry was “inactive”.

With `Cc1ccnc(SCC(=O)Nc2cccc(S(=O)(=O)N3CCOCC3)c2)n1`, the Potency result is “inactive”.

On to `C=CCSc1nsc(NC(=O)Nc2cccc(C(C)=O)c2)n1`, for which the Potency is 15.8 µM (active).

With `Cc1cnc(C(=O)N2CCOc3ccc(CN4CCCC(C(=O)c5cccnc5)C4)cc3C2)[nH]1` (stereo unspecified), the Potency entry is “inactive”.

`COc1ccccc1CNc1nc(-c2c(C)noc2C)nc2ccccc12`: the Potency entry was “inactive”.

`O=C(NNS(=O)(=O)c1ccc(F)cc1)c1ccc([N+](=O)[O-])cc1Cl`: the Potency result is “inactive”.

Regarding `CC(/C=C/c1ccco1)=N/NC(=O)C1COc2ccccc2O1` (stereo unspecified), the Potency entry is “inactive”.
